The assay concerns the target Huntingtin (Homo sapiens) (UniProt P42858). Nature of the assay: qHTS Assay Multiplex Screening to Identify Dual Action Probes in a Cell Model of Huntington: Cytoprotection (Protease release). [Related pubchem assays: 1482, 1471, 1688 ]. The class given is functional. A general note: In qHTS, concentration-response curves come from the screen itself.

These assays gave more results; the selection is not random.

Huntingtin (Homo sapiens), sequence (P42858 whole entry): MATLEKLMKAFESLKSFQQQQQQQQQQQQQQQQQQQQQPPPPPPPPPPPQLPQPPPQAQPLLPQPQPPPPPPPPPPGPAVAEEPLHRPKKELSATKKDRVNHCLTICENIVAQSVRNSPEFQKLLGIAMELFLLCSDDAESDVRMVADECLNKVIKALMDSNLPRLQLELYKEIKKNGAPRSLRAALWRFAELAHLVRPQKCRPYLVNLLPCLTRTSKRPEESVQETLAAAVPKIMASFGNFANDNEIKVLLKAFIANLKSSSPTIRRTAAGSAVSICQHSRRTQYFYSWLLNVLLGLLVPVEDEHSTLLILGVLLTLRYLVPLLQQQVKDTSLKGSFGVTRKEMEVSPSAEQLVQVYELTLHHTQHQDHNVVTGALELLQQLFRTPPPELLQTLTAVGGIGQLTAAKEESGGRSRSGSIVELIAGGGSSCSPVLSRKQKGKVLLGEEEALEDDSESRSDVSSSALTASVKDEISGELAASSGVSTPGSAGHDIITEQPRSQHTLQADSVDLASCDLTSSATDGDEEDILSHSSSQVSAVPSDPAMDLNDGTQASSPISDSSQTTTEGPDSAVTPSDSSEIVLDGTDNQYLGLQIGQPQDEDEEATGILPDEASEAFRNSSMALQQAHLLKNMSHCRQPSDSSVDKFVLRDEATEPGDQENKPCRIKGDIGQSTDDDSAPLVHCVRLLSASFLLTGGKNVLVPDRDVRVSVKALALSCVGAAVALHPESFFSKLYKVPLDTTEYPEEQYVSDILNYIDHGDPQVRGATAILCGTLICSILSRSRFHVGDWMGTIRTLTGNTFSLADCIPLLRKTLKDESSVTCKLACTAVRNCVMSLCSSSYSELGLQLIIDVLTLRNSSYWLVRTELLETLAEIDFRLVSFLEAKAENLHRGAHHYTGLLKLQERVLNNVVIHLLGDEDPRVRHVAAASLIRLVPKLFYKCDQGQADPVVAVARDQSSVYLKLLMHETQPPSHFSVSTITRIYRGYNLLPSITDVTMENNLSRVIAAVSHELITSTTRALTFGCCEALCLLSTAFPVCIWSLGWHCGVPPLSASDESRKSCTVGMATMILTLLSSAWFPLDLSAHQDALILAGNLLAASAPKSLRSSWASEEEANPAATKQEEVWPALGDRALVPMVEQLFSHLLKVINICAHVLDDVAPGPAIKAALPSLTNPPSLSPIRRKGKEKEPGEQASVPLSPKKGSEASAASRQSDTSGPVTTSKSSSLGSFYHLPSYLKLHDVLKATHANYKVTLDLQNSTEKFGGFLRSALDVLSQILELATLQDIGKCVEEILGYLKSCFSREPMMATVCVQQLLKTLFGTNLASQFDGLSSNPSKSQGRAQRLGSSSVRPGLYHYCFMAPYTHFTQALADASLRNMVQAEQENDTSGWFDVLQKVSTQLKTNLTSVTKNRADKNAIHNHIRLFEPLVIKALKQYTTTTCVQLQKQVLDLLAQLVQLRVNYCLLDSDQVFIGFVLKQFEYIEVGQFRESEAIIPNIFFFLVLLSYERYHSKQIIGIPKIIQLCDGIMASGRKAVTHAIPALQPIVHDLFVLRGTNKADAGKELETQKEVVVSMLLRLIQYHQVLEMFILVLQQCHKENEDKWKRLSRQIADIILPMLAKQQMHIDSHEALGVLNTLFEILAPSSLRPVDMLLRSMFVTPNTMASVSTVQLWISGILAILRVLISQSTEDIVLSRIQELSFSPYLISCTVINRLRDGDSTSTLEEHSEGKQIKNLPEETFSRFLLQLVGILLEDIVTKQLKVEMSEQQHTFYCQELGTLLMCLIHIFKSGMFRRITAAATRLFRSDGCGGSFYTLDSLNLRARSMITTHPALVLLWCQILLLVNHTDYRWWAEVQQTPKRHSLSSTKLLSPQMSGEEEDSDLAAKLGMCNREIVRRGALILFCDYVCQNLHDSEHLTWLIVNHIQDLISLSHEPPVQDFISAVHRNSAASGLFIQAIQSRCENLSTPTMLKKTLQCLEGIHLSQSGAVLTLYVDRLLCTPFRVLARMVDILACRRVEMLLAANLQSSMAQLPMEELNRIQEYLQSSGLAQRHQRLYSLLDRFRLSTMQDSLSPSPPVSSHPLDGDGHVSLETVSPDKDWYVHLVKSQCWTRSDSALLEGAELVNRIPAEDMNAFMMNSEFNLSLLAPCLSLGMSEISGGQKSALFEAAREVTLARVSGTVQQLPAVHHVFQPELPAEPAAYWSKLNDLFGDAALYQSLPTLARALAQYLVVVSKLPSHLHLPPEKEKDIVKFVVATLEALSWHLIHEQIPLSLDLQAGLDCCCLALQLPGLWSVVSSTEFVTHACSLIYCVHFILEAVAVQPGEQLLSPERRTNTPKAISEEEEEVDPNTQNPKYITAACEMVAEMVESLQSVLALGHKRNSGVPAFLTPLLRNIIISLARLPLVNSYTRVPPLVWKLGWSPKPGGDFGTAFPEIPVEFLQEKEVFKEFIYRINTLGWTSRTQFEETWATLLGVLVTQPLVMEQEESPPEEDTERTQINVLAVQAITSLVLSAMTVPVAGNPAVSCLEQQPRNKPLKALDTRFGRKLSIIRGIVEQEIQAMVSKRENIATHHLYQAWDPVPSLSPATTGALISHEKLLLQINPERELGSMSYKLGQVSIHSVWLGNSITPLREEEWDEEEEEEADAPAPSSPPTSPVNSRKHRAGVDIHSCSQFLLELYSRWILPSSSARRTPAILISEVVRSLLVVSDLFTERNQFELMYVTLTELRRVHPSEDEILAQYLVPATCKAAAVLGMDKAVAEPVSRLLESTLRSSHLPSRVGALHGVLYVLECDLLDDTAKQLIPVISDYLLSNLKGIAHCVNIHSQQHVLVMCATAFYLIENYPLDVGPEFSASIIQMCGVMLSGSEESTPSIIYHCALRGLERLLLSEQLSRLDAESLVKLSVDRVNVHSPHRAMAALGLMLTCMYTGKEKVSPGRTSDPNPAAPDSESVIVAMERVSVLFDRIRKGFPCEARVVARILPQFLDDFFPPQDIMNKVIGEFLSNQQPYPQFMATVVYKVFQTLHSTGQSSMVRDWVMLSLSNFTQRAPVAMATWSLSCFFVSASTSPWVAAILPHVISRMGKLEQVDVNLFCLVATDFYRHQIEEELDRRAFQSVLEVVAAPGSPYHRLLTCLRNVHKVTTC

Consider `COC[C@@H]([C@H](O)[C@H](O)C(=O)NCC[C@H](C)c1nc(/C=C/C[C@@H]2O[C@]3(C[C@@H](O)[C@@H]2C)O[C@H]([C@H](C[C@H](O)[C@H](C)[C@H](O)[C@H](C)/C=C(C)/C(C)=C/C=C/C(C)=C\C#N)OC)[C@H](OP(=O)(O)O)C3(C)C)co1)N(C)C`, for which the Potency is 1120 nM (active).

The values above are taken from ChEMBL document CHEMBL1201862, “PubChem BioAssay data set” (2004).
